Laboratory results from PubChem BioAssay.

Molecular target: Fibroblast growth factor 2 (Homo sapiens) (UniProt P09038)
Assay: FGF2 binders on small-molecule microarrays, primary screen, biochemical, small-molecule microarray, 635/667 nm fluorescence (AID 1133)
Settings: small-molecule microarray binding, FGF2, fluorescence 635/667; higher = more signal

Fibroblast growth factor 2 (Homo sapiens), sequence (P09038 whole entry, looked up): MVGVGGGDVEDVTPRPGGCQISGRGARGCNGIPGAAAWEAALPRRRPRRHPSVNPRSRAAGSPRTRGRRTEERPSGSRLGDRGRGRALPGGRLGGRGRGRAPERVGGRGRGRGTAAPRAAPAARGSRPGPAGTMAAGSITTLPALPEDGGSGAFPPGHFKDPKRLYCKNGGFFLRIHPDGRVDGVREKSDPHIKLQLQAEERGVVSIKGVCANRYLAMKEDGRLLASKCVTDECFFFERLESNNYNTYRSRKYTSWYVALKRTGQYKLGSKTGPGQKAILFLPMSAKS

SMILES	composite z-score
COC(=O)[C@@]1(Cc2ccc(OC)cc2)[C@@H]2[C@@H](CC(=O)[C@H]2CC(=O)C(=O)N(C)C)CN1C(=O)c1ccccc1	0.153
CC(C)N1C(=O)[C@@]2(Cc3ccccc31)c1ccccc1C(=O)N(Cc1ccccc1C(F)(F)F)[C@H]2c1ccc(CO)cc1	1.18
COc1ccc(C#Cc2ccc3c(c2)[C@]2(C(=O)N3)[C@H](c3ccccc3OCCO)N3[C@H](c4ccccc4)[C@H](c4ccccc4)OC(=O)[C@H]3[C@@H]2C(=O)NC[C@H](O)c2ccccc2)cc1	1.62
O=C1O[C@H](c2ccccc2)[C@H](c2ccccc2)N2[C@H]1[C@@H](C(=O)O)[C@]1(C(=O)Nc3ccccc31)[C@H]2c1ccc(OCCO)cc1	0.293
Cc1ccc(S[C@]2(C(=O)NCCN3CCOCC3)CC(=O)N(C(C)C)[C@@H]2c2ccc(CO)cc2I)cc1	-0.706
COc1ccc([Si](C)(C)[C@H]2[C@H](CC(=O)N(CCO)Cc3ccccc3)O[C@@]3(C(=O)N(c4ccccc4)c4ccccc43)[C@@H]2C)cc1	0.679
CN1C(=O)C2C=CC(C(O)c3ccc(I)cc3)N(N(c3ccccc3)c3ccccc3)C2C1=O (centres undefined)	-0.394
C=CCC(OC(C)=O)[C@@H]1[C@@H](N(Cc2ccc(-c3ccccc3)cc2)C(=O)Cc2ccc(OC)cc2)c2cc(OCCCO)ccc2N1C(=O)Cc1ccc(OC)cc1 (some centres undefined)	0.0471
Cc1ccc(S[C@]2(C(=O)NC(C)C)CC(=O)N(Cc3ccccc3)[C@@H]2c2ccc(CO)cc2)cc1	-1.36
C=CCNC(=O)[C@H]1[C@@H]2C(=O)O[C@@H](c3ccccc3)[C@@H](c3ccccc3)N2[C@@H](c2ccc(OCCO)cc2)[C@]12C(=O)N(C(=O)OCCOC)c1ccc(C#CCC(C(=O)OC)C(=O)OC)cc12	0.252
CCCCCN1CC=CC23O[C@@H]4/C=C\CCCOC(=O)C4[C@H]2C(=O)N(CCO)[C@@H]3C1=O (some centres undefined)	-0.0388
CN1C2C=C(c3ccc(CO)cc3)C(C3C(=O)N(C(N)=O)C(=O)C32)C1C1CC1 (centres undefined)	-0.379
Cc1ccc(S(=O)(=O)N2[C@@H](c3ccccc3)C(C(=O)O)=C[C@H]2C(C)(C)C)cc1	-0.0977
C=C(C(=O)CC[C@@H](OC(=O)c1ccccc1-c1ccccc1C(=O)O)c1ccc(CO)o1)C(C)C	1.76
COC(=O)[C@@]1(Cc2ccc(F)cc2)[C@@H]2C(=CC(=O)[C@H]2CC(=O)C(=O)N2CCCC2)CN1C(=O)c1ccccc1	0.674
COC(=O)C(CC#Cc1ccc2c(c1)[C@]1(C(=O)N2)[C@H](C(=O)N2CCCCCCC2)[C@H]2C(=O)O[C@H](c3ccccc3)[C@H](c3ccccc3)N2[C@@H]1c1ccc(OCCO)cc1)C(=O)OC	1.6
C=CC[C@H](OC(=O)Nc1ccc(SC)cc1)c1ccc(O)c(F)c1	0.244
Cc1cccc([C@H]2C[C@H]3C(Br)=C[C@@]2(CO)C(=O)[C@]32CO2)c1	-0.117
C=C(CCCC)C(=O)CC[C@H](OC(=O)c1ccccc1-c1ccccc1C(=O)O)c1cccc(OCCO)c1	0.591
